Experimental data published in PubChem BioAssay (NCI).
This is part of a sample that, as a whole, favours compounds with a hit. Of some 79,000 tested, about 15% had one in any assay. A number with no mark means an inactive call. Calls of active or inactive are those of the source. Rule as the data show it: active = growth inhibition above about 70%; inactive = the rest.

How the values were obtained:
[1] = NCI Yeast Anticancer Drug Screen. Data for the rad50 strain (AID 155);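 also: 0% = growth of vehicle-only cultures of the same strain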; conditions: S. cerevisiae rad50 strain growth inhibition; at 50.0 µM; active compounds read high
Method in brief: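 Compounds were tested on a yeast strain with an engineered DNA damage repair alteration; the reported value is growth inhibition normalised to vehicle treatment.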

[2] = NCI Yeast Anticancer Drug Screen. Data for the mec2-1 strain (AID 157); conditions: S. cerevisiae mec2-1 strain, at 50.0 µM, active compounds read high
Method in brief: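 Using mec2-1 yeast: add compound, measure growth, express inhibition versus vehicle-treated cultures.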

[3] = NCI Yeast Anticancer Drug Screen. Data for the sgs1 mgt1 strain (AID 161);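 also: 0% = growth of cultures given vehicle only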; conditions: S. cerevisiae sgs1 mgt1 strain, at 50.0 µM, active compounds read high
Method in brief: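 Compounds are added to genetically altered yeast, and growth is compared with cultures given vehicle alone to give percent inhibition.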

[4] = NCI Yeast Anticancer Drug Screen. Data for the cln2 rad14 strain (AID 165);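 also: 0% = growth equal to vehicle treated cultures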; conditions: S. cerevisiae cln2 rad14 strain, at 50.0 µM, active compounds read high
Method in brief: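 Yeast strain cln2 rad14, bearing defects in cell cycle control and DNA repair, serves as the test system; values reflect growth inhibition compared with vehicle.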

[5] = NCI Yeast Anticancer Drug Screen. Data for the bub3 strain (AID 167); conditions: S. cerevisiae bub3 mutant strain, at 50.0 µM, active compounds read high
Method in brief: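 Growth of a checkpoint-deficient yeast mutant is measured after compound exposure. Values represent inhibition relative to vehicle.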

[6] = NCI Yeast Anticancer Drug Screen. Data for the mlh1 rad18 strain (AID 175); conditions: S. cerevisiae mlh1 rad18 strain growth inhibition; at 50.0 µM; active compounds read high
Method in brief: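 Steps: expose repair-defective yeast to compound; measure growth; express inhibition against vehicle-treated controls.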

SMILES | growth inhibition [1] | growth inhibition [2] | growth inhibition [3] | growth inhibition [4] | growth inhibition [5] | growth inhibition [6]
COc1cc(C)c(/C=C/C(=O)N2C(=O)OC[C@@H]2c2ccccc2)c(C)c1 | 4.35% | -8.75% | 21.1% | 26.9% | 19.1% | 18.2%
COc1cccc(OC)c1C | 15.1% | -11.1% | -10.6% | 14.6% | -4.25% | 16.6%
O=C(O)C1CC(Cl)C(O)C(Cl)C1 (configuration not stated) | -6.9% | 8.4% | 8.95% | -56.3% | -6.65% | 9%
CC(=O)OC1CCC2(C)OC(=O)CC2C1 (configuration not stated) | 2.2% | 8.55% | 6.9% | -41.9% | 9.6% | 1.4%
CCCCC(CCc1ccccc1)C(=O)NCC (configuration not stated) | -5.1% | -11.6% | -18.4% | -11% | -12.3% | 5.1%
N=C(N)Cn1cnc2ccccc21 | -13.7% | -10.3% | -9.65% | 14.9% | 3.8% | -18.4%
Cc1cccc(NC(=O)c2c(Br)c(Br)c(Br)c(Br)c2C(=O)O)c1C | 26.9% | -18% | 12.7% | 2.85% | 5.4% | -4.3%
CCN(CC)Cc1ccccc1COC(=O)c1ccc(OC)cc1 | -0.1% | -3.45% | 14.8% | -15.2% | -7.25% | 11.3%
Cc1cc(C)c(C(=O)CCC(=O)O)c(C)c1 | 11.8% | 7.8% | 16.6% | 17.9% | -4.7% | 16.6%
Cn1c(=O)c2c(=O)n3ccccc3nc2n(C)c1=O | 48% | 48% | 72.1% (active) | 68.4% | 62.9% | 69.4%
CC(C)CCc1c(Cl)nc(Cl)nc1Cl | 32.2% | 38.6% | 33.6% | 10.1% | 43.9% | 16.9%
O=C(O)CCC1(C(=O)O)NCCc2c1[nH]c1ccccc21 (configuration not stated) | 8.1% | 11.8% | 5.1% | 8.55% | 7.9% | 12.6%
NC(=O)c1nc(N)nc(N)c1[N+](=O)[O-] | -10.8% | -15.1% | -16.1% | -18.8% | -21.9% | -18.9%
O=c1[nH]cc(S)c(=O)[nH]1 | 15.8% | -28.4% | -15.4% | -9.35% | -9.7% | -0.35%
C1CCCN(NC2=NCCO2)CC1 | 18.8% | 4.8% | 7.3% | 5.95% | 1.45% | 25.9%
Cc1cccc(C=NC23CC4CC(CC(C4)C2)C3)c1 | -30.4% | -40.5% | -40.5% | -30.7% | -44.9% | -43.3%
O=S(=O)(O)c1ccc[n+]([O-])c1 | 5.7% | 15.4% | -0.05% | 39.5% | 9.1% | -8.2%
COc1nnc(-c2ccccc2)c(-c2ccccc2)n1 | 13.2% | 20.3% | -2.25% | -9.6% | 25.5% | 6.5%
Cc1cc(C)c(NC(=O)Nc2cccc(Cl)c2)c(C)c1 | -0.85% | 17.3% | 1.7% | -4% | 3.35% | -17.1%
NNC(=O)c1ccc(Cl)cc1Nc1ccccc1 | 24.9% | 47% | 59% | 16.7% | -17.2% | 89% (active)
O=C1NC(CCl)(CCl)CO1 | 4.15% | 8.85% | -1.7% | 5.45% | -2.05% | 10.1%

SMILES | growth inhibition [1] | growth inhibition [2] | growth inhibition [3] | growth inhibition [4] | growth inhibition [5] | growth inhibition [6]
O=C1C(OCc2ccccc2)=C(c2ccccc2)C(=O)N1c1ccccc1 | -1.75% | -13.2% | 2.2% | 24.8% | -11.6% | -9.75%
CC1c2[nH]c3ccccc3c2CC1C(=O)O (configuration not stated) | 10.3% | 12.6% | 5.25% | -13.2% | -9.8% | -5.35%
O=C1CN(Cc2ccccc2)CCO1 | 4.95% | -4.3% | -3.55% | 0.9% | 10.5% | 1.4%
O=C(Nc1ccc2ccccc2c1)c1ccc(Cl)c(Cl)c1 | -5% | 29.6% | 24.9% | -6.8% | 18.9% | 27.4%
CN(C)C(=S)Oc1ccc([N+](=O)[O-])cc1Cl | 17.9% | 6.95% | 4.95% | 19.4% | -3.3% | 29.3%
O=C(O)/C=C/C(=O)N1Cc2cc3ccccc3nc2C1 | -5.75% | -31.1% | -45.8% | -28.1% | -56.2% | -13.7%
COC(=O)C(CCc1ccc([N+](=O)[O-])cc1)(CCc1ccc([N+](=O)[O-])cc1)C(C)=O | 5.9% | -10% | 4.55% | -19.9% | 19.7% | 28.6%
CC(C)C1CCC2(CC1)CCN(CCCN(C)C)CC2 | -4.65% | 25.3% | 9.15% | -23.6% | 7.25% | -7.65%
CC(O)C(N=Cc1ccccc1[O-])C(=O)[O-].CC(O)C(N=Cc1ccccc1[O-])C(=O)[O-].[Co+2] (configuration not stated) | -7% | -2.05% | -16.6% | 4.4% | 7.65% | -25.9%
Cc1cccc(C(C)C)c1NC(=O)C(=O)CC(=O)c1sc(Nc2ccccc2Cl)nc1C | -40% | -8.5% | -0.45% | -14.6% | -30.1% | 1.15%
CC(=O)Nc1cc2c(cc1Cl)-c1ccc(Br)cc1C2 | 6.35% | -12.8% | -2.25% | -23.4% | 0.85% | -19.7%
Fc1cccc(-c2nnc(-c3cccc(F)c3)o2)c1 | 12.7% | -10.1% | -6.9% | -38% | -2.65% | -4.85%
Cc1ccc(-c2nc3ccccc3cc2N)cc1 | 5.85% | 7.65% | -0.45% | -14% | 3.15% | -4.4%
BrCC1=CC(c2ccccc2)(c2ccccc2)c2ccccc21 | 96.2% (active) | 97% (active) | 97.3% (active) | 94.3% (active) | 96.2% (active) | 96.1% (active)
O=C(O)CCCc1ccc(Oc2ccccc2)cc1 | -6.05% | -15.3% | 22% | -8.85% | -5% | -6.6%
C=CCC(O)c1ccc2c(c1)OCO2 (configuration not stated) | -1% | 13.3% | -9.8% | -40% | -4.25% | 10.1%
O=C1C(c2cnc3c(n2)CCC=C3)=C(O)c2ccccc21 | -1.15% | -7.8% | -6.6% | -84.2% | -16.7% | -0.65%
O=c1[nH][nH]c(=O)c2[nH]cnc12 | -11.9% | -8.2% | 29.1% | -62.6% | -6.3% | -10%
C=C1C(=O)O[C@H]2[C@H]1CC(=O)/C(C)=C\CC[C@@]1(C)O[C@@H]21 | 29.2% | 59.4% | 63.4% | 35.5% | 64.8% | 43.1%
CCCCC(C)C(=O)CC(SCC)c1ccc(Cl)c(Cl)c1 (configuration not stated) | 19.6% | -26.9% | 17.3% | -12.4% | 8.2% | -0.95%
O=C(OCc1ccccc1)/C(c1ccccc1)=[N+]1/C(=S)Nc2ccc([N+](=O)[O-])cc21 | 3% | -5% | 1.6% | 3.8% | 13.9% | 7.9%
